Assay results: PubChem BioAssay (NCATS)
Records with an inconclusive call do not appear. Activity calls are given as the source filed them. Calls come from the whole dose curve; as a rule, active = well fitted cell-killing curve with a large enough effect; inconclusive = small, poorly fitted or top-dose-only effect, or effect the other way; inactive = flat fitted curve, though single readings scatter. Where a SMILES comes first, the peptide text is derived from it. [ ]: non-standard residue; d: D form. ξ: configuration not given here. ξTyr(βOH) = NC(C(=O)O)C(O)c1ccc(O)cc1

System: OV90
Assay: Primary qHTS to identify gynecologic anti-cancer compounds using libraries of approved drugs and bioactive compounds (AID 1345084); note: nearly all actives have a fitted effect of over 55% in size
Conditions: Gynecologic cancer cell panel viability, ATPlite luminescence, 48 h; series mostly up to 57.5 µM; activity change, negative = cytotoxicity: at the top concentration
How it was run: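 Cells, 1,000 per well, plated 16 h, then exposed 48 h at 37 C to compounds. Viability by ATPlite luminescence after 15 min at room temperature.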
% is set by controls: 0 for no effect and ±100 for the full control effect.

Compound	activity change, negative = cytotoxicity
CC1=C2CC(C)(C)CC2C(O)C2=C(C1)C(=O)OC2O (stereo unspecified)	6.15% (inactive)
C=C1C(O)C(OC(=O)c2ccccc2)C2C(C)(C(=O)O)CCCC2(C)C1CC/C(C)=C\CO (stereo unspecified)	7.2% [at 25.3 µM] (inactive)
C[C@]1(O)CC[C@@H]2C(C(=O)O)=CO[C@@H](O[C@@H]3O[C@H](COC(=O)/C=C/c4ccc(O)c(O)c4)[C@@H](O)[C@H](O)[C@H]3O)[C@@H]21	-3.84% [at 25.3 µM] (inactive)
C/C=C(\C)C(=O)OC1C(C)C2(O)C3C=C(C)C(=O)C3CC(CO)=CC2C2C(C)(C)C12OC(C)=O (stereo unspecified)	-2.18% [at 25.3 µM] (inactive)
CC(=O)OC1CC2(C)C(CCC(C)C23Cc2c(O)cc4c(c2O3)CNC4=O)C(C)(C)C1O (stereo unspecified)	-1.6% [at 25.3 µM] (inactive)
C[C@@]1(O)[C@H](O)[C@@H](CO)O[C@H]1n1cnc2c(=O)[nH]c(N)nc21	-3.9% (inactive)
COc1ccc(C(=O)NCc2cc(C(C)C)no2)cc1OC1CCN(C)CC1	1.11% (inactive)
O=c1[nH]ccc2nc(-c3ccc(CN4CCC(c5nc(-c6ccccn6)n[nH]5)CC4)cc3)c(-c3ccccc3)cc12	-12.2% (inactive)
COC(=O)C1=COC(OC2OC(CO)C(O)C(O)C2O)C2C(C)CC(=O)C12O (stereo unspecified)	1.87% [at 25.3 µM] (inactive)
C=C1C2CCC3C(CCC4[C@@]3(C)CCC[C@@]4(C)C(=O)O)(C2)[C@@H]1OC(=O)/C(C)=C\C (stereo partly specified)	20.3% [at 25.3 µM] (inactive)
CC(=O)O[C@@H]1[C@H](O[C@@H]2O[C@H](CO)[C@@H](O)[C@H](O)[C@H]2O)[C@@H](O[C@@H]2O[C@@H](C)[C@H](O)[C@@H](O[C@@H]3O[C@H](CO)[C@@H](O)[C@H](O)[C@H]3O)[C@H]2O)[C@H](OC(=O)[C@]23CCC(C)(C)C[C@H]2C2=CCC4[C@@]5(C)C[C@H](O)[C@H](O[C@@H]6O[C@H](C(=O)O)[C@@H](O)[C@H](O)[C@H]6O)[C@@](C)(C(=O)O)C5CC[C@@]4(C)[C@]2(C)CC3)O[C@@H]1C (stereo partly specified)	12.5% [at 6.55 µM] (inactive)
C[C@@H]1O[C@@H](O[C@H]2[C@H](O)[C@@H](O)[C@H](OC(=O)[C@]34CCC(C)(C)C[C@H]3C3=CCC5[C@@]6(C)CC[C@H](O[C@@H]7O[C@H](C(=O)O)[C@@H](O)[C@H](O)[C@H]7O)C(C)(C)C6CC[C@@]5(C)[C@]3(C)CC4)O[C@@H]2CO)[C@H](O)[C@H](O)[C@H]1O (stereo partly specified)	-2.03% [at 11.6 µM] (inactive)
C[C@@H]1O[C@@H](O[C@H]2[C@H](O[C@H]3[C@H](O[C@H]4CC[C@@]5(C)C(CC[C@]6(C)C5CC=C5[C@@H]7CC(C)(C)CC(=O)[C@]7(C)CC[C@]56C)[C@@]4(C)CO)O[C@H](C(=O)O)[C@@H](O)[C@@H]3O)O[C@H](CO)[C@H](O)[C@@H]2O)[C@H](O)[C@H](O)[C@H]1O (stereo partly specified)	-8.44% [at 11.6 µM] (inactive)
O=C(O[C@@H]1O[C@H](CO)[C@@H](O)[C@H](O)[C@H]1O)c1ccccc1	1.48% (inactive)
COc1cc(C(CO)C(OC2OC(CO)C(O)C(O)C2O)c2ccc(O)c(OC)c2)ccc1O (stereo unspecified)	8.09% [at 25.3 µM] (inactive)
COc1ccc(C2COc3cc(O)ccc3C2)c(O)c1OC (stereo unspecified)	-20.6% (inactive)
C=C1CCC2[C@@](C)(C(=O)O)CCC[C@@]2(C)[C@@H]1CCc1ccoc1 (stereo partly specified)	5.58% [at 38.5 µM] (inactive)
CC(C)C1NC(=O)CNC(=O)C2CCCN2C(=O)C(Cc2c[nH]c3ccccc23)NC(=O)CNC(=O)C(C(O)c2ccc(O)cc2)NC(=O)CNC1=O (stereo unspecified) (cyclo(G[ξTyr(βOH)]GWPGV); configuration not given here)	12.9% [at 25.3 µM] (inactive)
COCCN1CCC(C(=O)NO)(S(=O)(=O)c2ccc(Oc3ccc(OC(F)(F)F)cc3)cc2)CC1	5.51% (inactive)
COc1cc(/C=C/C(=O)O[C@@H]2O[C@H](CO)[C@@H](O)[C@H](O)[C@H]2O)ccc1O	0.587% [at 38.5 µM] (inactive)
C/C(=C\C(=O)C(C)C1CCC2C3=C(CCC21C)C1(C)CCC(=O)C(C)(C)C1(O)CC3)C(C)(C)O (stereo unspecified)	2.1% [at 25.3 µM] (inactive)
CC(C)CC[C@@H](O)[C@](C)(O)[C@H]1CC[C@@]2(O)C3=CC(=O)[C@@H]4C[C@@H](O)[C@@H](O)C[C@]4(C)[C@H]3CC[C@]12C	0.851% (inactive)
N#Cc1ccc(C2CCCc3cncn32)cc1 (stereo unspecified)	3.03% [at 25.3 µM] (inactive)
Cc1cc(O[C@@H]2O[C@H](COC(=O)CC(=O)O)[C@@H](O)[C@H](O)[C@H]2O)c(C(C)C)cc1O	-1.86% [at 25.3 µM] (inactive)
CC1(C)CC[C@]2(C(=O)O)CC[C@]3(C)C(=CCC4[C@@]5(C)CC[C@H](O)C(C)(C)C5CC[C@]43C)C2C1 (stereo partly specified)	-3.79% [at 25.3 µM] (inactive)
Cc1onc(-c2ccccc2Cl)c1C(=O)N(C)c1ccc(Cl)cc1	-5.16% (inactive)
